Bioassay records (PubChem)
MITF primary: MITF inhibitors, primary screen, biochemical, AlphaScreen, human; AlphaScreen MITF homodimerization, bead proximity signal; inhibition, % at 2.6 µM; 650,000 tested, 0.91% active; AID 1259374, 2018; in the data active means inhibition above about 50%
GPR151 ag: activators of human GPR151, primary screen, cell-based, PathHunter beta-arrestin, luminescence. PathHunter beta-arrestin GPR151 cells. AID 1508602, 2020. 650,000 tested, 1% active. activation, % at 11.2 µM; in the data active means activation above about 4.9%
TEAD-YAP inh: TEAD-YAP interaction inhibition, primary screen, TEAD-YAP interaction inhibitor project, luminescence, HEK-TIYL cells; 640,000 tested, 1.4% active; TEAD-Gal4/YAP UAS-luciferase luminescence; AID 1259422, 2018; inhibition, % at 9.12 µM; in the data active means inhibition above about 32%
FBW7 act: FBW7 E3 ligase activators, primary screen, biochemical, AlphaScreen, human | F-box/WD repeat-containing protein 7 (Homo sapiens), Q969H0 | AlphaScreen FBW7–phospho-cyclin E peptide binding, activator screen | normalized activity (activation), % at 26.1 µM | 650,000 tested, 0.13% active; in the data active means normalized activity above about 1.9%;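 further: purified mutant Fbw7 with reduced substrate affinity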
GPR151 conf act: GPR151 activators, triplicate retest, confirmation, cell-based, PathHunter beta-arrestin, luminescence | 6,700 tested, under 10 active | shares compounds with GPR151 ag | activation, % at 11.2 µM | GPR151 PathHunter beta-arrestin cells, 90 min; % of EA-reagent control over plate median;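 active means mean percent activation across replicates above the confirmation screen cutoff of 4.91%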
GPR119 counter: GPR119 activators in beta-arrestin cells, counter-screen for GPR151 activator project, cell-based, PathHunter beta-arrestin, luminescence, triplicate; shares compounds with GPR151 ag; 90 min; 0 = compound-well median, 100 = enzyme-acceptor control; activation, % at 11.2 µM; 6,700 tested, 0.3% active; AID 1508611, 2020;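 active means mean percent activation in the counterscreen above 29.09%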;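 further: counterscreen on off-target GPR119 to flag nonselective hits from the GPR151 activator screen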
Large screens that a line does not name were inactive (follow-up assays come after a bar, where shown); ! = a repeat was not active. Compounds with a hit are over-represented: about 3.5% of the library has one in this group of screens.

Cc1nc(-c2ccc(F)cc2)cc(N2CCC3(CC2)OCCO3)n1	none
FC(F)(F)c1ccc(Cn2cnc3c(Nc4ccc(N5CCOCC5)cc4)nc(Cl)nc32)cc1	GPR151 ag 6.9 | GPR151 conf act inactive | GPR119 counter inactive
COc1cc(C(=O)Nc2nnc(C)s2)c(Br)c(OC)c1OC	none
COc1ccc2nc(Nc3nc(-c4ccccc4)cc(=O)[nH]3)nc(C)c2c1	GPR151 ag 6.8 | GPR151 conf act inactive | GPR119 counter inactive
CCOc1cc(C#N)c(NC(=O)c2ccncc2)cc1OCC	none
Cc1cc(C)nc(NC(=O)Cc2ccc(F)cc2)n1	GPR151 ag 12.7 | GPR151 conf act inactive | GPR119 counter inactive
CNC(=O)c1ccccc1Nc1cc(Nc2ccc(F)cc2OC)ncc1C(F)(F)F	none
CCOC(=O)CN1C(=O)Nc2ccc(Br)cc2C1c1ccccc1 (stereo not drawn)	none
O=C1C(=O)N(CCN2CCOCC2)C(c2cccnc2)/C1=C(/O)c1ccc(S(=O)(=O)N2CCOCC2)cc1 (stereo not drawn)	GPR151 ag 6.5 | GPR151 conf act inactive | GPR119 counter inactive
CN(C)c1ccc2c(c1)OC(N)=C(C#N)C2c1ccc(F)cc1 (stereo not drawn)	none
CCCC(CCC)=NNC(=O)c1ccc(O)cc1	none
O=C(NC1CCN(Cc2ccccc2)CC1)c1csc(NCc2cccnc2)n1	GPR151 ag 5.0 | GPR151 conf act inactive | GPR119 counter inactive
O=C1OC(c2ccc([N+](=O)[O-])cc2)=N/C1=C\C=C\c1ccccc1[N+](=O)[O-]	none
O=C(NCCO)c1ccn[nH]1	GPR151 ag 6.0 | GPR151 conf act inactive | GPR119 counter inactive
O=C(NC(=O)c1ccccc1)Nc1ccc(Br)cc1	GPR151 ag 6.1 | GPR151 conf act inactive | GPR119 counter inactive
CCOc1ccc(/C=C2\Oc3c(ccc(O)c3CN3CCN(CCO)CC3)C2=O)cc1	none
COCCNC(=O)c1ccc2c(c1)CC(c1nc3ccc(-c4ccnc(N)n4)cc3[nH]1)CO2 (stereo not drawn)	none
O=C(CSc1cccc[n+]1[O-])Nc1ccc(S(=O)(=O)N2CCCC2)cc1	GPR151 ag 6.4 | GPR151 conf act inactive | GPR119 counter inactive
C=CCOC(=O)C1=C(C)N2CCSC2=C(C#N)C1c1ccco1 (stereo not drawn)	GPR151 ag 5.1 | GPR151 conf act inactive | GPR119 counter inactive
O=C(CN1C(=O)COc2ccccc21)N(Cc1cccnc1)Cc1cccc(F)c1	none
CCN(CC)c1ccc(NC(=O)c2nn(-c3ccc(F)cc3)cc2OC)c(C)c1	none
COc1ccc(CN2C[C@@H]3C[C@@H](c4ccc5nonc5c4)N4CCC[C@@]34C2=O)cc1	GPR151 ag 5.4 | GPR151 conf act inactive | GPR119 counter inactive
COc1ccc(-c2oc3c(CC=C(C)C)c(O[C@@H]4O[C@H](CO)[C@@H](O)[C@H](O)[C@H]4O)cc(O)c3c(=O)c2O[C@@H]2O[C@@H](C)[C@H](O)[C@@H](O)[C@H]2O)cc1	GPR151 ag 6.8! | GPR151 conf act inactive | GPR119 counter inactive
Cn1c(=O)n(CC(=O)NCc2ccc(F)cc2)c2cccnc21	GPR151 ag 10 | GPR151 conf act inactive | GPR119 counter inactive
CCN(CC)c1ccc(C2N(C(=O)c3ccccc3)CCN2S(=O)(=O)c2ccc(C)cc2)cc1 (stereo not drawn)	none
COc1ccc(C(=O)N/C(=C/c2cccc([N+](=O)[O-])c2)C(=O)Nc2cc(Cl)ccc2C)c(Cl)c1	GPR151 ag 12 | GPR151 conf act inactive | GPR119 counter inactive
COc1ccc(/C=C(\C#N)c2ccccn2)c(OC)c1OC	none
O=C(Cn1cnc2sc3c(c2c1=O)CCCC3)NCCC(=O)Nc1ccc(F)cc1F	none
COc1ccc(NS(=O)(=O)c2ccc3ccccc3c2)c2ncccc12	none
CCOC(=O)c1[nH]c(C)c(C(=O)NCc2ccc(OC)cc2)c1C	none
COc1ccc(-c2cc(C(=O)N/N=C(\C)c3ccc(Cl)cc3)[nH]n2)cc1	none
O=C1CC(NCCCc2ccccc2)C(=O)N1c1ccc(Br)cc1 (stereo not drawn)	GPR151 ag 11.0 | GPR151 conf act inactive | GPR119 counter inactive
O=C(NCc1ccco1)/C(=C/c1ccc(Cl)cc1)NC(=O)c1ccco1	GPR151 ag 5.7 | GPR151 conf act inactive | GPR119 counter inactive
